# Screens as filed in PubChem BioAssay.
# Sampled rows, rich in hits. Any-hit rate of the full collection: about 19%.
# DT40 TDP1 CPT = DT40-hTDP1 cell growth loss with CPT | 420,000 compounds, 12% hits | Potency, µM (top dose mostly 46.2 µM), without a hit: at the highest dose activity change, negative = growth inhibition, usual class: inhibitors | chicken DT40 Tdp1-/-;hTDP1 cells + 20 nM CPT, ATP luminescence, 48 h; note: potency is the fitted concentration of half-maximal effect; nearly all actives have a fitted effect of over 55% in size
#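 Cell growth measured by CellTiter-Glo luminescence after a minimum 48 h, 37 C compound exposure with 20 nM CPT in Tdp1-knockout DT40 cells stably expressing hTDP1, seeded 400/well; qHTS titration format.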
# IL-1B inflam inh = inhibitors of inflammasome signaling (IL-1 beta secretion); 360,000 compounds, 4.7% hits; AID 743279; activity change, % at 57.5 µM; THP-1 LPS/ATP IL-1B secretion, AlphaLISA, 16 h; stronger effect = lower value; in the data active = activity change below about -50%; inconclusive = mostly about -30% to -49%
#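 THP-1 cells pretreated 1 hr with compounds (up to 57.5 uM final), then stimulated with LPS (250 ng/mL final) plus ATP (1.25 mM final); secreted IL-1B measured by AlphaLISA after 16 hr, decreased signal indicating inhibition.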
# TDP1 block = TDP1 (human) enzyme inhibition; recombinant TDP1, AlphaScreen DNA substrate cleavage; Q9NUW8; Potency, µM (doses to about 130 µM), without a hit: at the highest dose activity change, negative = inhibition, hits mostly inhibitors; 350,000 compounds, 0.28% hits; AID 485290; note: potency is the fitted concentration of half-maximal effect; nearly all actives have a fitted effect of over 40% in size
# Target sequence (Q9NUW8 whole entry, looked up): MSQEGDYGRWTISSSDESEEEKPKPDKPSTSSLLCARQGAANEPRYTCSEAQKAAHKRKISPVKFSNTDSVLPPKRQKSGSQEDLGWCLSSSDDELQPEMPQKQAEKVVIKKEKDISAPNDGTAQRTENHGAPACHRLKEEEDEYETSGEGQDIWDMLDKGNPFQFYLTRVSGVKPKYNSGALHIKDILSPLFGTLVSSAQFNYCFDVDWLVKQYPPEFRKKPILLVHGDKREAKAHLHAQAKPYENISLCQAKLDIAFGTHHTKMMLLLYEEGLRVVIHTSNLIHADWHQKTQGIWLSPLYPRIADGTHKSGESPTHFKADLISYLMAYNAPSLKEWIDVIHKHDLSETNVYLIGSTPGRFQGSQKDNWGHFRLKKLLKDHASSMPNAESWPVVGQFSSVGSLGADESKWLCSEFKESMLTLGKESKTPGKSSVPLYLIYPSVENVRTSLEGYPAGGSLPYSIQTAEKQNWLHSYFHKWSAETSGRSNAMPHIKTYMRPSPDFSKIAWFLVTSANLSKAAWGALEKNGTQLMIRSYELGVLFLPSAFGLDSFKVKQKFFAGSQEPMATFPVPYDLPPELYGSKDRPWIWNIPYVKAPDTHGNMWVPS
#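 Recombinant human Tdp1 (E. coli-expressed, 1 nM final) preincubated with compounds 15 min at room temperature, then 5'-biotin/3'-phosphotyrosine-FITC DNA substrate (15 nM final) added for 5 min. AlphaScreen beads (10 ug/ml final) added 10 min; cleavage lowers signal.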
# ELG1 repair inh = ELG1-dependent DNA repair inhibition; 330,000 compounds, 2.3% hits; HEK293T ELG1-luciferase reporter, luminescence, 16 h; DNA damage induced by 5-fluorouridine; Potency, µM (doses to about 46.1 µM), inactives show at the top dose activity change, negative = inhibition, actives largely listed as inhibitors; AID 504467; note: potency is the fitted concentration of half-maximal effect; nearly all actives have a fitted effect of over 55% in size
#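 DMSO vehicle served as the neutral condition. Each well held 2,000 cells given 5-fluorouridine plus compound; after 16 hr at 37 °C/5% CO2, ONE-Glo was added and luciferase measured 30 min later.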
# Giardia kill = Giardia lamblia killing; AID 540267; Giardia lamblia trophozoite viability; activity change, % at 7.66 µM, hits read low; 340,000 compounds, 0.15% hits; in the data active = activity change below about -80%; inconclusive = between about -30% and that limit;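 note: parasites exposed to compound for two days anaerobically before the ATP read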
#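 ATP-content bioluminescence gauges trophozoite survival. Cells (100/well) receive compound and incubate anaerobically for 48 hrs at 37 deg C; detection reagent follows for 15-30 min at room temperature.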
# DT40 TDP1 no CPT = qHTS for Inhibitors of human tyrosyl-DNA phosphodiesterase 1 (TDP1): qHTS in cells in absence of CPT; 420,000 compounds, 15% hits; DT40 Tdp1-/- hTDP1 cells, no CPT, ATP luminescence, 48 h; AID 686978, 2013; Potency, µM (titrated, usually from 46.2 µM), without a hit: top-dose activity change, negative = growth inhibition, hits mostly inhibitors; note: potency is the fitted concentration of half-maximal effect; nearly all actives have a fitted effect of over 55% in size
#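 A cellular qHTS used chicken DT40 cells lacking endogenous Tdp1 but carrying stably transfected human TDP1. Compounds were applied without camptothecin, and cell growth kinetics were judged by ATP-dependent luminescence after ≥48 hr.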
# Starred values were filed as active, the others as inactive; ? = inconclusive; / = not tested or not shown; [ ] = another dose, or the depositor's remark. Unless noted, calls come from the whole dose curve; as a rule, active = well fitted curve in the direction sought with a large enough effect; inconclusive = small, poorly fitted or top-dose-only effect, or another doubt; inactive = no such curve, though single readings can be large; an effect the other way counts as inactive or inconclusive. % is set by controls: 0 for no effect and ±100 for the full control effect.
SMILES,DT40 TDP1 CPT,IL-1B inflam inh,TDP1 block,ELG1 repair inh,Giardia kill,DT40 TDP1 no CPT
Cc1ccn2c(NC3CCCC3)c(-c3ccccn3)nc2c1,18µM*,-96*,8%,-14%,-4,6.5µM*
Cc1nn(Cc2ccccc2Cl)c(C)c1C(=O)NCCN1C(=O)S/C(=C\c2ccccc2)C1=O,?,-17,2%,-22%,12,-29%
COc1ccc2c(c1)CCC1=C2NC(=S)NC1c1ccc(N(C)C)cc1 (stereo not drawn),?,-17,12%,8%,-28,16µM*
CCN(CC)S(=O)(=O)c1ccc(N2CCN(c3ccccc3O)CC2)nc1,?,-5,/,-20%,5,21µM*
CN(C)CCCNc1ncnc2scc(-c3ccccc3)c12,1%,-7,1%,-2%,12,?
COc1ccc(C(=O)N2CCOC2CNC(=O)C(=O)NCCc2ccc(OC)c(OC)c2)cc1 (stereo not drawn),2%,0,1%,-10%,-4,2%
Cc1cc(C(=O)OCC(=O)N2CCN(c3ccccc3)CC2)c2ccccc2n1,?,-3,6%,?,7,?
CCCCc1c(-c2ccccc2F)ncn1CCc1ccccc1OC,26µM*,-59*,/,/,/,16µM*
CCCCCn1c(-c2cccc(C)c2)nc2ccccc21,?,/,3%,/,/,?
CC(=O)O[C@H]1CC(=O)OC(C)(C)C2CC(=O)[C@]3(C)C(CC[C@@](C)([C@@H](O[C@@H]4O[C@H](CO)[C@@H](O)[C@H](O)[C@H]4O)c4ccoc4)[C@@]34O[C@@H]4C(=O)O)[C@]21C (stereo partly drawn),8%,-21,/,0%,-5,-4%
Cc1ccc(S(=O)(=O)N2CCCN(S(=O)(=O)c3ccc4c(c3)OCCO4)CC2)cc1,11µM*,-23,5%,?,1,11µM*
O=C(Nc1cccnc1)c1ccc(CN2CCc3ccccc3C2)cc1,?,0,2%,8.2µM*,-10,16µM*
Cc1cc(C)cc(NC(=O)N2CCC(c3nc4ccccc4o3)CC2)c1,?,0,1%,-16%,13,-27%
OCCCCNCc1ccc(OCc2ccccc2)cc1,?,-1,3%,?,-2,?
CCc1ccccc1NC(=O)C1CCN(C(=O)N2CCOc3ccccc32)CC1,?,9,/,-1%,7,21µM*
COc1ccc(S(=O)(=O)N2CCC(c3ccncc3)CC2)cc1OC,-27%,/,7%,/,/,?
Cc1ccc(OCCCC(=O)N(C)CC(=O)Nc2ccccc2Br)cc1,-13%,-55*,-16%[0.505 µM],8%,-9,-18%
CCCNC(=O)c1ccccc1NC(=O)c1ccc(CSc2ccccc2)cc1,?,0,0%,?,15,21µM*
Cn1nc(C(F)(F)F)c2cc(C(=O)Nc3ccc(C(F)(F)F)cc3)sc21,?,?,-3%,?,-23,21µM*
CCCCc1ccc(-n2nnnc2SCC(=O)Nc2cc(OC)c([N+](=O)[O-])cc2C)cc1,?,-8,2%,3%,-7,18µM*
COc1cccc(CN2CC(C(=O)NC3CCC3)CCC2=O)c1 (stereo not drawn),-1%,14,2%[56.1 µM],0%,?,-23%
O=C1C(=C(c2ccccc2)c2ccccc2)Nc2ccccc21,13µM*,10,13%,?,-8,15µM*
COCCNc1ccc([N+](=O)[O-])cc1C(=O)Nc1cccc(C)n1,13µM*,0,3%,?,-15,?
COc1ccc(-n2nc(C(=O)NCC(=O)NCCCN3CC(C)CC(C)C3)c3ccccc3c2=O)cc1Cl (stereo not drawn),-12%,-71*,2%,8%,-9,?
COC(=O)[C@@H]1C[C@@]2(O)[C@@H](O)[C@@H](O)[C@@H](O)C[C@H]2N1Cc1ccc(-c2ccccc2)cc1,?,/,7%,11%,-4,-19%
SMILES,DT40 TDP1 CPT,IL-1B inflam inh,TDP1 block,ELG1 repair inh,Giardia kill,DT40 TDP1 no CPT
CN1CCN(C(=O)C2=C[C@H](c3ccc(C(F)(F)F)cc3)C[C@H](OCc3ccc(CO)cc3)O2)CC1,23µM*,-13,0%,14%,0,?
COC(=O)CNC(=O)c1cc(-c2ccncc2)nc2ccc(C)cc12,-1%,?,3%,8%,-2,3%
Cn1c(=NC(=O)CS(=O)(=O)c2ccc(F)cc2)sc2ccccc21,-22%,0,0%,16%,-14,?
C=CCOc1ccc(C2NC(=S)NC3=C2CCc2ccccc23)cc1 (stereo not drawn),?,27,11%,5.2µM*,1,?
Cc1c(C)c(C)c(C(=O)C2CCN(c3ccc([N+](=O)[O-])cn3)CC2)c(C)c1C,?,28,9%,0%,-14,?
Cc1ccc(NS(=O)(=O)c2cc(C(=O)NCc3ccccn3)ccc2Cl)cc1C,7%,-10,4%,3%,4,-12%
Cc1nc(CN(C)c2ncnc3cc(-c4ccc5c(c4)OCO5)ccc23)cs1,/,/,0%,/,/,/
Cc1cccc(NS(=O)(=O)c2ccc(C)c(C(=O)NCc3ccccn3)c2)c1,-23%,0,3%,-18%,-17,?
CC(C)c1ccc(C2C3=C(COC3=O)Nc3cc4c(cc32)OCO4)cc1 (stereo not drawn),0.65µM*,14,3%,15%,-12,0.92µM*
COc1cc2oc(=O)c3c4c(cc5ccc(c1CCN(C)C)c2c53)OCO4,?,/,6%,/,/,?
CC(C)C[C@H](NC(=O)c1nc[nH]c1C(=O)N[C@@H](CC(C)C)C(=O)OC(C)(C)C)C(=O)OCc1ccccc1,?,0,/,-19%,5,?
Cc1c(C(=O)N2CCN(c3ccc(F)cc3)CC2)sc2ncnc(N3CCN(c4ccccn4)CC3)c12,18µM*,-84*,9%,6.5µM*,14,15µM*
COc1cccc2c1OC1(N3CCOCC3)CCCCC1C2C[N+](=O)[O-] (stereo not drawn),-28%,-5,/,/,/,?
C#CCN(C[C@@H]1[C@@H](OC(=O)NC2CCCC2)[C@@H](OC(=O)NC2CCCC2)CN(C(=O)OC(C)C)N1C(=O)OC(C)C)S(=O)(=O)c1ccc(C)cc1,?,-20,/,/,/,21µM*
CCc1ccc(C(=O)c2cn(CC(=O)Nc3ccc(Cl)cc3)c3cc4c(cc3c2=O)OCO4)cc1,15µM*,/,1%,/,/,16µM*
CCOC(=O)c1c(C)nn(-c2ccc(NC(=O)c3cccs3)cc2)c1C,23µM*,-96*,1%,?,3,16µM*
O=C1C(Nc2ccccc2)=CC(=O)c2ncccc21,1µM*,/,16%,/,/,1.1µM*
COc1cc(NC(=O)CN2C(=O)C(c3ccc(C)cc3)=NC23CCCCC3)cc(OC)c1,?,/,0%,/,/,?
Cc1nc2ccccc2nc1SCC(=O)c1ccccc1,?,15,2%,?,-2,7.3µM*
COc1ccc(CCNCC(=O)Nc2ccc(OC(F)(F)F)cc2)cc1OC,-15%,-21,/,7%,-10,-21%
COc1ccc(CNn2c(-c3cccc(C)c3)nc3ccccc3c2=O)cc1OC,?,-14,3%,15µM*,26,?
